Shown are actives, neighbours in structure and some others; about 2.4% of the full set was active somewhere.
D2 ag-1: Beta-Arrestin HTS for Positive Allosteric Modulators of the Human D2 Dopamine Receptor: Agonists; D(2) dopamine receptor (Homo sapiens), P14416; DiscoveRx PathHunter D2 beta-arrestin, luminescence, 90 min; 100% = 57 uM dopamine signal; activation, % (concentration not given with the values); actives 0.084% (n = 360,000); AID 624465, 2012; in the data active means activation above about 40%; inconclusive means between about 15% and that limit
Target sequence (P14416 whole entry, looked up): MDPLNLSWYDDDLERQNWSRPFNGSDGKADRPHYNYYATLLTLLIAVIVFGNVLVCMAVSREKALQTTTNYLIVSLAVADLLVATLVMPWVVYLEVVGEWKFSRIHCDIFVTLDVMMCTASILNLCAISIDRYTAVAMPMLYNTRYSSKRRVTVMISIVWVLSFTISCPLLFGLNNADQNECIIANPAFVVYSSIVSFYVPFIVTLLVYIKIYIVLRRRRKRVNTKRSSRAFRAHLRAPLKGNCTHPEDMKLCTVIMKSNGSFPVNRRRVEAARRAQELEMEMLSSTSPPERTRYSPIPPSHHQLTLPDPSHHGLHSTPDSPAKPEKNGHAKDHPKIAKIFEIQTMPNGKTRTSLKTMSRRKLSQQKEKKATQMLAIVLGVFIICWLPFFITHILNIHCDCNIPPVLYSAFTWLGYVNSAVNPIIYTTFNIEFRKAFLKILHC
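Agonist mode: compounds alone added to overnight-plated D2 PathHunter cells for 90 min at 37 C, with 57 uM final dopamine (EC100) defining full response. Beta-arrestin recruitment detected by chemiluminescent reagent, read after 1 h at ambient temperature.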
D2 PAM-1: Beta-Arrestin HTS for Positive Allosteric Modulators of the Human D2 Dopamine Receptor: Potentiators. actives 0.23% (n = 360,000). potentiation, % (concentration not given with the values). AID 624464, 2012. D(2) dopamine receptor (Homo sapiens), P14416. DiscoveRx D2 beta-arrestin cells, luminescence, 90 min; 100% = 57 uM dopamine signal; in the data active means potentiation above about 50%; inconclusive means mostly about 30% to 49%
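PathHunter D2 cells, attached overnight at 37 deg C, received compound in DMSO plus dopamine at EC20 (50 nM final) for 90 min at 37 deg C. Beta-arrestin recruitment was read as luminescence after 1 h with detection reagent at ambient temperature.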
D2 PAM-2: HTS Assay for Positive Allosteric Modulators of the Human D2 Dopamine Receptor: Primary Screen for Potentiators | potentiation, % at 10 µM | HEK293 T-REx D2, calcium flux, EC20 dopamine potentiation | AID 485347, 2010 | actives 0.34% (n = 340,000) | D(2) dopamine receptor (Homo sapiens), P14416;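 active means potentiation over 3 SD above the plate norm, cut at about 30% in these data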
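Calcium flux readout, no-wash dye, 1 read/s. Inducible HEK293 Trex D2 line, overnight 30 C. Compound alone 180 s (agonist flags), then EC20 dopamine, another 180 s to score potentiation.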
D2 antag: HTS Assay for Allosteric Antagonists of the Human D2 Dopamine Receptor: Primary Screen for Antagonists. D(2) dopamine receptor (Homo sapiens), P14416. HEK293 TREx D2 cells, calcium flux, dopamine EC80. inhibition, % at 10 µM. actives 2% (n = 340,000); in the data active means inhibition above about 30%; inactive means below that, where a call was filed
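Tetracycline-induced HEK293 TREx cells expressing D2 receptor forced-coupled to calcium signalling, loaded with no-wash calcium dye. Compounds added and calcium flux read 180 s, then dopamine added at EC80 and read a further 180 s.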
D2 ag-2: HTS Assay for Allosteric Agonists of the Human D2 Dopamine Receptor: Primary Screen for Agonists | D(2) dopamine receptor (Homo sapiens), P14416 | HEK293 T-REx D2 cells, calcium flux agonist mode | actives 0.53% (n = 340,000) | activation, % at 2 µM;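 active means activation over 3 SD above normal in the single-dose calcium agonist read, cut at about 30% in these data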
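In this primary screen, compounds producing a positive calcium signal within 180 s of addition to tetracycline-induced, force-coupled HEK293 Trex D2 cells are flagged; cells are dye-loaded with a no-wash calcium kit beforehand.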
Of the large screens only hits and unclear results are named; the others gave an inactive call; ! = not confirmed by another sample.

COc1cc(/C=C/CNC[C@H]2O[C@@H](n3ccc(=O)[nH]c3=O)[C@H](O)[C@@H]2O)ccc1O	none (no result: D2 PAM-2, D2 antag, D2 ag-2)
CN(C)CCCCOc1ccccc1-c1ccccc1	D2 antag 70.6
CCCc1nc2c(=O)n(C)c(=O)nc-2n(C)n1	D2 ag-1 54.3
O=C(Nc1ccc(F)cc1Cl)C1Cc2ccccc2N1C(=O)c1ccccc1 (stereo not drawn)	none (no result: D2 ag-1, D2 PAM-1, D2 antag)
CCCOc1ccc(OCCOCCN2CCc3ccccc3C2)cc1	D2 antag 31
CCc1cccc(NC(=O)C2CCC(CNS(=O)(=O)c3ccc(Br)s3)CC2)c1 (stereo not drawn)	none (no result: D2 ag-1, D2 PAM-1, D2 antag)
COc1ccc(S(=O)(=O)NCCc2sc(-c3cccc(F)c3)nc2C)cc1	none (no result: D2 ag-1, D2 PAM-1, D2 antag, D2 ag-2)
Cc1ccc(C(=O)N/N=C\c2ccccc2[N+](=O)[O-])cn1	none (no result: D2 PAM-2)
Nc1ccc(N(CCO)CCO)cc1	D2 ag-1 inconclusive, D2 PAM-1 63.9
CCC(C)NS(=O)(=O)c1ccc(OCC(=O)NCC2CCCO2)cc1 (stereo not drawn)	D2 PAM-2 34
COc1ccc(CN(C)C(=O)CNC(=O)c2cccs2)c(OC)c1	none
Cc1oc2c(c1C(=O)c1ccc(Cl)cc1)C(=O)C(=O)c1ccccc1-2	D2 PAM-1 109
O=C1CSc2ccc(S(=O)(=O)NCc3ccc(F)cc3)cc2N1	none
COc1ccccc1/C=N\Nc1cn[nH]c(=O)c1Cl	D2 antag 30
Brc1cccc(OCCCNC2CCCC2)c1	D2 antag 58
CCc1c(C(=O)N/N=C/c2cn[nH]c2-c2ccc(F)cc2)csc1C	D2 antag 71
CC(=O)c1ccc(Nc2cc(C)nc3nc(Cc4ccc(Cl)cc4)nn23)cc1	none (no result: D2 ag-1, D2 PAM-1, D2 antag)
CCc1cccc(CC)c1N(COC)C(=O)Cn1c(C)nc2ccccc21	none (no result: D2 ag-1, D2 PAM-1, D2 antag)
O=C(NCc1ccc2c(c1)OCO2)c1ccc2c(c1)N(Cc1cccc(Cl)c1)C(=O)c1ccccc1S2=O (stereo not drawn)	none (no result: D2 ag-1, D2 PAM-1, D2 PAM-2, D2 antag)
N#CC(C#N)=C1C=C2C=C(N3CCCCC3)CCC2CC1 (stereo not drawn)	D2 ag-1 inconclusive, D2 antag 86.8, D2 ag-2 132.1
Cc1ccc(NC(=O)/C=C/c2cccc(C(F)(F)F)c2)cc1	D2 antag 69
CCOC(=O)Cn1c(=O)cc(C(F)(F)C(F)(F)F)c2c(C)nn(CC)c21	none (no result: D2 ag-1, D2 PAM-1, D2 antag, D2 ag-2)
CN1C(=O)Cc2cc(S(=O)(=O)NCc3ccccc3Cl)ccc21	none (no result: D2 ag-1, D2 PAM-1, D2 antag, D2 ag-2)
O=C(Nc1ccc(F)c(Cl)c1)C1CCCN(c2cnccn2)C1 (stereo not drawn)	D2 PAM-2 32!
Cc1ccc(/C=N\NC(=O)CCc2n[nH]c(=O)[nH]c2=O)o1	D2 PAM-2 50
CC(=O)Nc1ccc(NS(=O)(=O)c2c(C)nc3sccn3c2=O)cc1	none (no result: D2 ag-1, D2 PAM-1, D2 antag)
COc1ccc(Cl)cc1NC(=O)NN1CCN(C)CC1	none
Cc1cc(C(C)(C)C)cc(C)c1CC1=NCCN1	D2 antag 50.1
COc1ccc(S(=O)(=O)N(C(=O)c2ccco2)c2cc3sc(=O)oc3c3ccccc23)cc1	D2 ag-1 inconclusive, D2 PAM-1 97
COc1cccc(OC)c1OCCCCN1CCC(Cc2ccccc2)CC1	D2 antag 76.3
CCCCC(=NCCc1c(C)[nH]c2ccc(OC)cc12)C1=C(O)CC(c2ccccc2)CC1=O (stereo not drawn)	D2 PAM-2 32.6
COc1ccccc1N1CCN(CC(O)COc2ccc(C)cc2C)CC1 (stereo not drawn)	D2 antag 76
CC(C)(C)C(=O)NC(=S)NNC(=O)c1ccc(-c2ccccc2)cc1	D2 antag 63.6, D2 ag-2 90.1
Cc1ccc(-c2nc(CCNC(=O)C(=O)Nc3ccc(C)c(Cl)c3)cs2)cc1	none (no result: D2 ag-1, D2 PAM-1, D2 antag)
COc1ccc(S(=O)(=O)N2CCN(Cc3ccc4c(c3)OCO4)CC2)c2ccccc12	D2 antag 31
CCC(=O)Nc1ccc2c(c1)OCCO2	D2 PAM-2 30.2
COC(=O)CC(NS(=O)(=O)c1cccs1)c1cccc2ccccc12 (stereo not drawn)	D2 antag 46
COc1cccc(OC)c1C(=O)OCC(=O)NC1CCCCCC1	D2 antag 82
O=C1CS(=O)(=O)C2(C(=O)N(Cc3ccccc3Cl)c3ccccc32)N1c1ccc(F)cc1 (stereo not drawn)	none (no result: D2 ag-1, D2 PAM-1, D2 antag)
Cn1nnc2cc(C(=O)N3CCC(c4ccccc4)C3)ccc21 (stereo not drawn)	D2 PAM-2 103.3
Cc1c(Cl)cccc1NC(=O)Cn1cc(C(=O)C2CCCCC2)c2ccccc21	none (no result: D2 ag-1, D2 PAM-1, D2 antag)
O=C(Cc1nc2ccccc2[nH]1)c1ccc(Cl)cc1	D2 PAM-2 44.1
Cc1ccc(SC[C@H](c2ccccc2)N2CCN(CCc3ccccc3)CCC2=O)cc1	D2 antag 41
O=C(CCCN1CCC(C(O)c2ccc(F)cc2)CC1)c1ccc(F)cc1 (stereo not drawn)	none (no result: D2 PAM-2, D2 antag, D2 ag-2)
CCOC(=O)C1CCCN(C(=O)C2CCN(S(=O)(=O)c3c(C)noc3/C=C/c3ccc(C)cc3)CC2)C1 (stereo not drawn)	none (no result: D2 ag-1, D2 PAM-1, D2 antag)
COc1ccc(CN2C3CCCC2CC(NC(=O)Nc2cccc(C)c2)C3)cc1 (stereo not drawn)	none
CCCOc1ccc(-c2nn(-c3ccccc3)cc2C2NC(=O)NC(C)=C2C(=O)OC(C)C)cc1 (stereo not drawn)	none (no result: D2 ag-1, D2 PAM-1, D2 antag)
Cc1ccc(OC(=O)CSc2nnc(-c3ccc4c(c3)OCO4)o2)c(C)c1	none (no result: D2 ag-1, D2 PAM-1, D2 antag)
CCOC(=O)C1=CCN(S(=O)(=O)c2ccc(C)cc2)C1c1ccccc1F (stereo not drawn)	none (no result: D2 PAM-2, D2 antag, D2 ag-2)
CSC1=C(C#N)C(c2ccccc2)C(C(C)=O)=C(C)N1 (stereo not drawn)	none
CCn1c(=O)cc(SCC(=O)NCCCN2CCC(C)CC2)c2ccccc21	none
CCCN1C2CCCC1CC(NC(=O)c1ccccc1)C2 (stereo not drawn)	D2 antag 30
Cc1cc(Nc2ccccc2)nn1C(=O)c1ccc([N+](=O)[O-])cc1	D2 PAM-1 56
CC(C)c1nc(C#N)c(NCCCn2ccnc2)o1	D2 antag 43
Cc1ccc(NC(=O)CCNS(=O)(=O)c2cccc3nonc23)cc1	D2 antag 31
COc1cc(NC(=O)c2ccc3c(SCC(=O)O)c4c(nc3c2)CCC4)cc(OC)c1OC	D2 antag 36
O=C(Nc1ccc(Cl)c(Cl)c1)N(Cc1c[nH]c2ccccc12)C1CCCCC1	none (no result: D2 ag-1, D2 PAM-1, D2 antag)
CCC(CC)C(=O)Nc1nnc(S(=O)(=O)N2CCCCCC2)s1	D2 antag 32
